Results from PubChem BioAssay AID504832 (National Center for Advancing Translational Sciences (NCATS), 2011).
The whole screen tested about 310,000 compounds, of which about 18,000 (5.8%) were called active. Not shown: some 22% with an inconclusive outcome. This is one part of a sample in which actives are shown more often than they occur. Calls follow the shape of the dose curve; as a rule, active = well fitted inhibition curve with a large enough effect; inconclusive = small, poorly fitted or top-dose-only effect, or another doubt; inactive = no such curve, though single readings can be large or run the other way.

test: Primary qHTS for delayed death inhibitors of the malarial parasite plastid, 48 hour incubation; conditions: P. falciparum luciferase growth in erythrocytes; series mostly up to 28.7 µM; activity change, negative = inhibition: at the top concentration
How it was run: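 In quantitative HTS format, infected erythrocytes bearing luciferase-reporter parasites were treated for a single generation at 37 C. Luminescence after adding detection reagent served as the growth measure.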
% is scaled to controls: 0 for no effect and ±100 for the full control effect; potency is read from the fitted curve at half-maximal effect.

Row | SMILES | activity change, negative = inhibition | Potency
1 | Cn1c(N)c(C(=O)COC(=O)COc2ccc(Cl)cc2)c(=O)n(C)c1=O | 20.5% (inactive) | 
2 | CCOC(=O)C1CCCN(CCSc2ccc(C)cc2)C1 (centres undefined) | 32.6% (inactive) | 
3 | CSCCC(NC(=O)c1ccccc1)C(=O)N1CCCCCCC1 (centres undefined) | -5.02% (inactive) | 
4 | c1ccc2sc(SNC3CCCCC3)nc2c1 | 0.0777% (inactive) | 
5 | O=C(CSc1nnnn1C1CCCC1)N1CCCCC1 | 98.1% (inactive) | 
6 | O=C(Cn1ccc2cc(S(=O)(=O)N3CCCC3)ccc21)NCc1ccccc1 |  | inactive
7 | CC(C)Cc1nc(Nc2ccc(S(=O)(=O)N3CCCC3)cc2)c2nnn(Cc3ccccc3)c2n1 |  | 4.65 µM (active)
8 | CC(OC(=O)c1ccccc1NCCO)C(=O)Nc1ccnn1C(C)C (centres undefined) | -26.5% (inactive) | 
9 | CC(C)C[C@H](NC(=O)[C@@H]1O[C@H]1C(=O)O)C(=O)NCCCCN=C(N)N |  | 11.7 µM (active)
10 | O=C(c1[nH]ncc1-c1ccc(Cl)cc1)C1CO1 (centres undefined) |  | 7.38 µM (active)
11 | O=C(COC(=O)Cc1ccc(F)cc1)Nc1cc(S(=O)(=O)N2CCOCC2)ccc1N1CCCC1 | 5.29% (inactive) | 
12 | CC(=O)c1ccc(Oc2cc(C)nc(-n3nc(C)cc3C)n2)cc1 |  | 11.7 µM (active)
13 | Cc1nc(NC(=O)c2ccc3c(c2)OCCO3)ccc1Br | 324% (inactive) | 
14 | O=C(OCCN1C(=O)c2ccccc2C1=O)Oc1ccccc1 | 9.7% (inactive) | 
15 | CCOc1ccc(C(O)Cn2c(=N)n(CCN3CCCCC3)c3ccccc32)cc1 (centres undefined) |  | 4.65 µM (active)
16 | C=CCn1c(C)cc(C(=O)CN2C(=O)c3ccccc3C2=O)c1C | 3.02% (inactive) | 
17 | Cc1ccc(C(=O)CSc2nnc(Cn3nnc4ccccc43)n2C)cc1 | 3.53% (inactive) | 
18 | NC(=O)c1cc(S(=O)(=O)NCCCc2ccco2)cs1 | -26.8% (inactive) | 
19 | Cc1ccc(S(=O)(=O)N2CCOCC2)cc1C(=O)NCc1ccc(F)cc1 | -22.9% (inactive) | 
20 | Cn1c(-c2ccc(C(F)(F)F)cc2)cc2onc(-c3ccccc3)c2c1=O | 178% (inactive) | 
21 | CC1Cc2nc(SCC(=O)Nc3ccccc3F)n(C)c(=O)c2S1 (centres undefined) |  | 7.38 µM (active)
22 | COc1ccc(C(=O)OCC(=O)NCCCc2ccccc2)cc1OC | 7.29% (inactive) | 
23 | COCCOC(=O)C1=C(C)NC(=O)NC1c1ccc(Cl)cc1 (centres undefined) |  | inactive
24 | CCOC(=O)c1ccccc1NS(=O)(=O)c1ccc(OC)cc1 | -12.7% (inactive) | 
